Results taken from PubChem BioAssay (NCATS).
Several values for one entry are separate records, joined by “and”; a condition that tells them apart may be missing. Equal values may be shown once. Inconclusive results are not listed. Activity calls are given as the source filed them. Unless noted, calls follow the shape of the dose curve; as a rule, active = well fitted curve in the direction sought with a large enough effect; inconclusive = small, poorly fitted or top-dose-only effect, or another doubt; inactive = no such curve, though single readings can be large; an effect the other way counts as inactive or inconclusive.

Tests used:
[1] = target: Thyrotropin-releasing hormone receptor (Homo sapiens) (UniProt P34981); assay: qHTS for Small Molecule Agonists and Allosteric Enhancers of Human TRH Receptor: Validation Screen for Agonists (AID 493127;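 active = calcium activation more than 3 SD above the typical response in the agonist read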;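 also: intracellular calcium rise by fluo-8 fluorescence before TRH EC20 addition; 0% is about no effect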); settings: TRH receptor agonist cell assay; at 2 µM; stronger effect = higher value
Procedure, shortened: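 Read-out: intracellular calcium release measured kinetically by FDSS (fluo-8, ex 480/em 530 nm), 1 reading/s after a 10-cycle baseline. TRHR cells, 2000/well, cultured 18 h at 33.5C, dye-loaded at room temp. Compound-evoked positive calcium signal flags agonists.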

[2] = qHTS for Inhibitors of Cell Surface uPA Generation: Validation Assay (AID 493164); settings: mouse cells, plasminogen activation; series mostly up to 38.3 µM;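 also: RAW 264.7 macrophage cells exposed to compound for 18 h; 0% is about no effect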
Procedure, shortened: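 Compounds are titrated over seven points (2.45 nM–38.3 uM final) onto pre-plated RAW 264.7 cells and incubated for 18 h. Retained intracellular ATP, measured with ATP-Lite, indicates blocked lethal factor entry.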

[3] = Validation screen for small molecules that induce DNA re-replication in SW480 colon adenocarcinoma cells (AID 504364); settings: DNA re-replication phenotype (high-content imaging); series mostly up to 46.1 µM; also: potency is read from the fitted curve at half-maximal effect
Procedure, shortened: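 Read-out: total Hoechst intensity of nuclei by fluorescence scanning imager; hits raise the fraction of nuclei with elevated DNA content. Cells received compound for 48 hr at 37 C before a 40 min stain.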

[4] = target: Peptidyl-prolyl cis-trans isomerase NIMA-interacting 1 (Homo sapiens) (UniProt Q13526); assay: qHTS Validation Assay to Find Inhibitors of Pin1 (AID 504536; active = well fitted inhibition curve with a large enough effect in the polarisation, with a control signal flat, not every such curve was filed as active; the % refers to the polarisation; also: potency is read from the fitted curve at half-maximal effect); settings: Pin1 fluorescence polarization peptide binding assay; series mostly up to 57.5 µM
Procedure, shortened: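 Fluorescence polarization competition: compounds (titration) displace HiFluor-488-labeled Pin1-1b peptide from Pin1 (0.3 uM final) in pH 7.5 HEPES buffer with DTT, 10 min at room temperature; %Activity normalized to no-enzyme wells, curves fitted.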

[5] = target: Phosphoglycerate kinase, glycosomal (Trypanosoma brucei brucei) (UniProt P07378); assay: qHTS Validation Assay to Find Inhibitors of Phosphoglycerate Kinase (AID 504547); settings: enzymatic PGK inhibition, coupled luminescence read-out; series mostly up to 57.5 µM; also: potency is read from the fitted curve at half-maximal effect
Procedure, shortened: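 In TEA buffer (100mM, pH 7.6) containing 5mM MgCl2 and 0.01% Tween-20, the GAPDH-coupled PGK reaction proceeded for 60 minutes at room temperature before a single luminescence reading using Kinase-Glo Plus.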

[6] = target: phosphoglycerate mutase (Leishmania major) (UniProt Q4Q090); assay: qHTS Validation Assay to Find Inhibitors of Phosphoglycerate Mutase (AID 504548); settings: biochemical enzyme activity; series mostly up to 57.5 µM;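 also: end-point luminescence from Kinase-GloPlus after the PGAM reaction; % is scaled to controls: 0 for no effect and ±100 for the full control effect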
Procedure, shortened: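 Inhibition of L. major PGAM was assessed by Kinase-GloPlus luminescence following a 45-minute room-temperature reaction with enzyme at 1.25nM final.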

[7] = Inducers of the Endoplasmic Reticulum Stress Response (ERSR) in human glioma: Validation (AID 504836); settings: human glioma cells, ER stress response reporter; series mostly up to 38.3 µM; also: 0% is about no effect
Procedure, shortened: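 Stably transfected U87-MG human glioma cells carrying a GRP78-based luminescent sensor were seeded at 1000 cells/well, pin-dosed with compounds and incubated 16 h. Luciferase reagent was then added, and end-point luminescence was read after 10 min at room temperature.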

[8] = target: Ubiquitin carboxyl-terminal hydrolase 1 (Homo sapiens) (UniProt O94782); assay: Inhibitors of USP1/UAF1: Pilot qHTS (AID 504865); settings: purified USP1/UAF1, Ub-rhodamine cleavage fluorescence; series mostly up to 114 µM;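 also: rhodamine fluorescence freed from ubiquitin-rhodamine substrate followed over time; top concentration of the series differs between compounds; % is scaled to controls: 0 for no effect and ±100 for the full control effect; nearly all actives have a fitted effect of over 35% in size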
Procedure, shortened: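 In 50mM HEPES pH 7.8 containing 0.5mM EDTA, 1mM TCEP, 0.1 mg/ml BSA and 0.01% Tween-20, 1nM USP1/UAF1 is exposed to compound for 15 min, then Ub-Rho (150nM final) is added and fluorescence is read over time.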

[9] = qHTS for Inhibitors of ATXN expression: Validation of Cytotoxic Assay (AID 588349); settings: cytotoxicity counter-screen for ATXN expression inhibitors, cell viability; series mostly up to 57.1 µM; also: potency is read from the fitted curve at half-maximal effect
Procedure, shortened: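 Cytotoxicity counter-screen: HEK293 cells exposed to compound titrations, 72 hr, 37 degrees C. Read-out is intracellular ATP (CellTiter Glo luminescence) as a viability measure.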

[10] = Nrf2 qHTS screen for inhibitors: Validation (AID 493153; active = well fitted inhibition curve with a large enough effect in the main read-out, with a control signal flat, not every such curve was filed as active); settings: A549 ARE-Fluc reporter, 18-24 h; Potency: luciferase luminescence; viability change: measured here: cytotoxicity max response; luciferase luminescence, at 46.1 µM (top of the series)
Procedure, shortened: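 Concentration-response test in A549 ARE_Fluc reporter cells (5% FBS OPTI-MEM), compound exposure 18-24 h at 37°C, 5% CO2. Cell viability measured first by CellTiter-Fluor fluorescence; ARE-driven luciferase luminescence then measured as Nrf2 activity.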

[11] = target: DNA dC->dU-editing enzyme APOBEC-3G (Homo sapiens) (UniProt Q9HC16); assay: qHTS for inhibitors of Vif-A3G interactions: Validation (AID 588379); settings: Vif-A3G protein interaction assay; series mostly up to 46.1 µM; also: 0% is about no effect
Procedure, shortened: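 Yellow fluorescence (Ex 488, Em 500-530) of Vif-coexpressing HeLa A3G-eYFP cells, scanned by Acumen cytometer, reports blocked A3G degradation. Cells plated at 700/well overnight at 37 deg C before compound addition, then a further overnight compound incubation at 37 deg C.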

[12] = target: Bile acid receptor (Homo sapiens) (UniProt Q96RI1); assay: qHTS assay for small molecule agonists of farnesoid X receptor signaling (AID 588527; calls by dose curve;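 also: 0% = vehicle basal and 100% = reference agonist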); settings: HEK293T FXR-UAS-bla, beta-lactamase ratio, 16 h; stronger effect = higher value
Procedure, shortened: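 Quantitative HTS used FXR-UAS-bla HEK293T cells with 16 h compound incubation at 37 C. EC50 values came from concentration-response curves normalized to chenodeoxycholic acid.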

[13] = target: Glucocorticoid receptor (Homo sapiens) (UniProt P04150); assay: qHTS assay for small molecule agonists of glucocorticoid receptor signaling (AID 588532; active = well fitted curve in the direction sought with a large enough effect in the signal ratio, with a control signal flat; the % refers to the signal ratio;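 also: 100% = dexamethasone at 0.1 µM and 0% = DMSO only wells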); settings: HeLa MMTV-bla, beta-lactamase ratio, agonist, 18 h; stronger effect = higher value; percent of dexamethasone control, DMSO zero
Procedure, shortened: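 Stimulation of a glucocorticoid response element-driven beta-lactamase gene was measured in HeLa cells. Responses were scaled between DMSO basal and 0.1 uM dexamethasone, then fitted for half-maximal stimulation.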

[14] = target: Estrogen receptor (Homo sapiens) (UniProt P03372); assay: qHTS assay for small molecule antagonists of estrogen receptor alpha signaling (AID 588513; active = well fitted curve in the direction sought with a large enough effect in the signal ratio, with a control signal flat, not every such curve was filed as active; the % refers to the signal ratio; also: % is scaled to controls: 0 for no effect and ±100 for the full control effect); settings: ER-alpha-UAS-bla HEK293, beta-lactamase ratio, antagonist mode; series mostly up to 76.9 µM
Procedure, shortened: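 Fluorescence from CCF4 substrate after 2 h at room temperature gave reporter activity; cells had been exposed to compound and 0.5nM 17-beta-estradiol for 18 h at 37 C. Hill-equation fitting yielded IC50 and maximal response.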

[15] = target: Estrogen receptor (Homo sapiens) (UniProt P03372); assay: qHTS assay for small molecule agonists of estrogen receptor alpha signaling (AID 588514; calls by dose curve;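 also: 0% = vehicle only and 100% = reference agonist; nearly all actives have a fitted effect of over 70% in size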); settings: ER-alpha-UAS-bla HEK293, beta-lactamase ratio, 18 h; series mostly up to 76.8 µM
Procedure, shortened: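 Read-out: CCF4 fluorescence from a beta-lactamase reporter in ER-alpha-UAS-bla HEK 293 cells after 18 hrs of compound exposure at 37 C. Normalized to 20 nM 17-beta-estradiol (100%) and DMSO (0%).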

[16] = target: Bile acid receptor (Homo sapiens) (UniProt Q96RI1); assay: qHTS assay for small molecule antagonists of farnesoid X receptor signaling (AID 588526; calls by dose curve; also: % is scaled to controls: 0 for no effect and ±100 for the full control effect); settings: HEK293T FXR-UAS-bla, beta-lactamase ratio, antagonist mode; series mostly up to 76.7 µM
Procedure, shortened: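 Concentration-response titrations were fitted to the Hill equation for half-maximal inhibition and maximal response, with data normalised to 50 uM chenodeoxycholic acid and DMSO control wells. Cells: FXR-UAS-bla HEK293T, dialyzed FBS.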

[17] = target: Glucocorticoid receptor (Homo sapiens) (UniProt P04150); assay: qHTS assay for small molecule antagonists of glucocorticoid receptor signaling (AID 588533; active = well fitted inhibition curve with a large enough effect in the signal ratio, with a control signal flat, not every such curve was filed as active; the % refers to the signal ratio;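 also: cells stimulated with 2 nM dexamethasone as agonist; % is scaled to controls: 0 for no effect and ±100 for the full control effect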); settings: HeLa MMTV-bla, GRE beta-lactamase ratio, antagonist mode, 18 h; series mostly up to 76.8 µM
Procedure, shortened: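 Antagonist-mode qHTS: compound titrations added to GRE-bla HeLa cells, then dexamethasone 2 nM final; 18 h, 37 C. CCF4 FRET fluorescence normalized to dexamethasone and DMSO; IC50 from Hill fit.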

Sequence of Phosphoglycerate kinase, glycosomal (Trypanosoma brucei brucei) (P07378 whole entry, looked up): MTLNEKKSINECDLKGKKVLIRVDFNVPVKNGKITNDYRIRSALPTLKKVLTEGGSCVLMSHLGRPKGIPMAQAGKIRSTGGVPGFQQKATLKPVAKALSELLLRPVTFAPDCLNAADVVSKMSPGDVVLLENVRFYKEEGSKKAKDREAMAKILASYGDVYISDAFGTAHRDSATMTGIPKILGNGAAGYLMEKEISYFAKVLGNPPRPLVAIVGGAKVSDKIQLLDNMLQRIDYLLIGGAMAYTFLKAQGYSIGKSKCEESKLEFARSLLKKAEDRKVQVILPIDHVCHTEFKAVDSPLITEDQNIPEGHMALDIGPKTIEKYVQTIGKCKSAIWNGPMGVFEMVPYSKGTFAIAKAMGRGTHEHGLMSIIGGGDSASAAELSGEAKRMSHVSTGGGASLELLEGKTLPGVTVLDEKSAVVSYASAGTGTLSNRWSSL
Sequence of DNA dC->dU-editing enzyme APOBEC-3G (Homo sapiens) (Q9HC16 whole entry, looked up): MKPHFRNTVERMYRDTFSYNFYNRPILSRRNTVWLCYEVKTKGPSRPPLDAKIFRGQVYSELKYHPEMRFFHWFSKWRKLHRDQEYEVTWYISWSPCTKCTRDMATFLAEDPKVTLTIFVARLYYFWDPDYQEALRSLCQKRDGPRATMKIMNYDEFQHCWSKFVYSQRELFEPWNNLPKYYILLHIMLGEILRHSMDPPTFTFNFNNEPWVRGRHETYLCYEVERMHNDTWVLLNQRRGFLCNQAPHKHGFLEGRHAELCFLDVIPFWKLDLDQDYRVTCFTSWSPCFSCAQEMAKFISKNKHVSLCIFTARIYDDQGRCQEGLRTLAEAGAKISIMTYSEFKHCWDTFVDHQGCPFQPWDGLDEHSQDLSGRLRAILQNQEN
Sequence of Thyrotropin-releasing hormone receptor (Homo sapiens) (P34981 whole entry, looked up): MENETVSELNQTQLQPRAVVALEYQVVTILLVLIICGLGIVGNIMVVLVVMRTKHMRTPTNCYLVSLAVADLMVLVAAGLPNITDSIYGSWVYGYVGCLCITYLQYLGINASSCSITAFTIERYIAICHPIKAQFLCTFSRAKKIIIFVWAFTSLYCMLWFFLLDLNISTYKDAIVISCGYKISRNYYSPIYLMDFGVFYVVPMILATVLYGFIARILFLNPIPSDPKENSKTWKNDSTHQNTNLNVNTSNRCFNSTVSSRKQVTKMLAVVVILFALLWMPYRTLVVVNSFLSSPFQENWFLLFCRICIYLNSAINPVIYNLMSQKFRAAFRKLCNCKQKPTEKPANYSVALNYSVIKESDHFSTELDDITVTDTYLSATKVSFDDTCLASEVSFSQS
Sequence of Glucocorticoid receptor (Homo sapiens) (P04150 whole entry, looked up): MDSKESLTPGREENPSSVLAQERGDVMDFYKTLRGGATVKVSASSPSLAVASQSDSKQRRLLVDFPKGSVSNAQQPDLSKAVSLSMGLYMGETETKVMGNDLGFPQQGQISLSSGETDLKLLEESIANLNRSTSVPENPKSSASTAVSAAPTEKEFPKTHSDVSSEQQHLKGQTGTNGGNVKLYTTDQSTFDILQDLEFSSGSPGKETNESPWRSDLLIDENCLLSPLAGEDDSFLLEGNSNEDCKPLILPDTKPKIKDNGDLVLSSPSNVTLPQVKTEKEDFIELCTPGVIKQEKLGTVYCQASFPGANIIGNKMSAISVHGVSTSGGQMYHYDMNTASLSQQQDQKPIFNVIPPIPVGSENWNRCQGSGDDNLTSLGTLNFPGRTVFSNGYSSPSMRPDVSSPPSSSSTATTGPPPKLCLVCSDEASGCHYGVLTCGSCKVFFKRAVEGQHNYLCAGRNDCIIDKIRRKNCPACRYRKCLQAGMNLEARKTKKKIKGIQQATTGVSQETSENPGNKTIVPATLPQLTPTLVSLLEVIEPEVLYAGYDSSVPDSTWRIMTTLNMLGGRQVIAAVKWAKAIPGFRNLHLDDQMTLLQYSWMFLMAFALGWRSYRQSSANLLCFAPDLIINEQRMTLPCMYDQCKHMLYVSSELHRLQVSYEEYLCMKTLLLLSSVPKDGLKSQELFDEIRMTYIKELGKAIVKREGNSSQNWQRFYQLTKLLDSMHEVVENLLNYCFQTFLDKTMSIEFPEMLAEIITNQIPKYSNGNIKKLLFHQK
Sequence of phosphoglycerate mutase (Leishmania major) (Q4Q090 1-553): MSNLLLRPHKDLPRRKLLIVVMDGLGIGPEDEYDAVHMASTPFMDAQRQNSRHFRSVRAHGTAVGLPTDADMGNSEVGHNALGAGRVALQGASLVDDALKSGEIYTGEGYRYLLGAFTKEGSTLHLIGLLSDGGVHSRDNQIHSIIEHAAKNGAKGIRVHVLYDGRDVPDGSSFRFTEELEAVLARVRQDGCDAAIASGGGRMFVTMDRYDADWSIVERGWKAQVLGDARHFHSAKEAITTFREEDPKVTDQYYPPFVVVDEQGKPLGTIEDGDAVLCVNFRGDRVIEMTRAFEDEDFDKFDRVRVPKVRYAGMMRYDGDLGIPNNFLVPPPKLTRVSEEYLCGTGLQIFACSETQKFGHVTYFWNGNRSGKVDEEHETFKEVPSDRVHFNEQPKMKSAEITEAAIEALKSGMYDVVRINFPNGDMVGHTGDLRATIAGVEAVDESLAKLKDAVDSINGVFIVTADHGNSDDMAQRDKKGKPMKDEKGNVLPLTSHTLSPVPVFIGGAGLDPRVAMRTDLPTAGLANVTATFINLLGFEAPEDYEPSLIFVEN
Sequence of Estrogen receptor (Homo sapiens) (P03372 whole entry, looked up): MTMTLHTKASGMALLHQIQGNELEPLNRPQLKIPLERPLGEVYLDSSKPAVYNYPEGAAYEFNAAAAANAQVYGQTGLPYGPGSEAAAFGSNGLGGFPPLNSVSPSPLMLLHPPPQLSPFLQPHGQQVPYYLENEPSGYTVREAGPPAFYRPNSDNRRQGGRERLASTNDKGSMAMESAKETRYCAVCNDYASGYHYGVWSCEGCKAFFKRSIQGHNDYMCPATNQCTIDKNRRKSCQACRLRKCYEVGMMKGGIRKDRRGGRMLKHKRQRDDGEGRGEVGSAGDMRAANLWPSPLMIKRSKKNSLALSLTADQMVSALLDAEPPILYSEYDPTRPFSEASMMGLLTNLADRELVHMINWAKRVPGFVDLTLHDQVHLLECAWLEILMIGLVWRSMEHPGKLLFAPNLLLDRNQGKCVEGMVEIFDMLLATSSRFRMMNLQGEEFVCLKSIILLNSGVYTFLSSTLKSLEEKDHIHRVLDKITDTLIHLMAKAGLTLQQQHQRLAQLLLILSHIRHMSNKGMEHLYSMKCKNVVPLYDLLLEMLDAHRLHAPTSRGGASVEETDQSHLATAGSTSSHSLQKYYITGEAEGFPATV
Sequence of Ubiquitin carboxyl-terminal hydrolase 1 (Homo sapiens) (O94782 whole entry, looked up): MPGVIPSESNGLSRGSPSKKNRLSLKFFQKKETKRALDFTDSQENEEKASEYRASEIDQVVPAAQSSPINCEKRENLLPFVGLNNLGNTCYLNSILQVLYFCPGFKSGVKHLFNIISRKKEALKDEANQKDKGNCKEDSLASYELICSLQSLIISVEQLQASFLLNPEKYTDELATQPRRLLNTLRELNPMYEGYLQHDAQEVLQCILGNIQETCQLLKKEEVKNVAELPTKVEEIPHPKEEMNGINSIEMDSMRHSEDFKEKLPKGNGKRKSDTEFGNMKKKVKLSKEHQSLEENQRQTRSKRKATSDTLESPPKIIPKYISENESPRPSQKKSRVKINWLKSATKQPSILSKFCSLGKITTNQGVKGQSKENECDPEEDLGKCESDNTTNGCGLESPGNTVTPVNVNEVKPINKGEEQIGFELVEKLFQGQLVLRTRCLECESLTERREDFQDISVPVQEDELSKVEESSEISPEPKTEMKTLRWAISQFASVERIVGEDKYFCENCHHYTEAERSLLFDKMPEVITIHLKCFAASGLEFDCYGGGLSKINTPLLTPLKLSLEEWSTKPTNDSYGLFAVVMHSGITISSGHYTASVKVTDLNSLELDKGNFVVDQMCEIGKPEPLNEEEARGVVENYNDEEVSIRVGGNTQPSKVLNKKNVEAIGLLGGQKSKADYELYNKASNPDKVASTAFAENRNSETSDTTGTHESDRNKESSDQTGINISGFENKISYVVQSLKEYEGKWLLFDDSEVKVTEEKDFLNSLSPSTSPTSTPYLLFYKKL
Sequence of Peptidyl-prolyl cis-trans isomerase NIMA-interacting 1 (Homo sapiens) (Q13526 whole entry, looked up): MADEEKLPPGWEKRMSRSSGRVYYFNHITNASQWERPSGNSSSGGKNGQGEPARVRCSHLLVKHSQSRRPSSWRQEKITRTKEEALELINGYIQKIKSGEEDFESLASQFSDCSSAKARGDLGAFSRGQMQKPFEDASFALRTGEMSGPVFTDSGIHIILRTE
Sequence of Bile acid receptor (Homo sapiens) (Q96RI1 whole entry, looked up): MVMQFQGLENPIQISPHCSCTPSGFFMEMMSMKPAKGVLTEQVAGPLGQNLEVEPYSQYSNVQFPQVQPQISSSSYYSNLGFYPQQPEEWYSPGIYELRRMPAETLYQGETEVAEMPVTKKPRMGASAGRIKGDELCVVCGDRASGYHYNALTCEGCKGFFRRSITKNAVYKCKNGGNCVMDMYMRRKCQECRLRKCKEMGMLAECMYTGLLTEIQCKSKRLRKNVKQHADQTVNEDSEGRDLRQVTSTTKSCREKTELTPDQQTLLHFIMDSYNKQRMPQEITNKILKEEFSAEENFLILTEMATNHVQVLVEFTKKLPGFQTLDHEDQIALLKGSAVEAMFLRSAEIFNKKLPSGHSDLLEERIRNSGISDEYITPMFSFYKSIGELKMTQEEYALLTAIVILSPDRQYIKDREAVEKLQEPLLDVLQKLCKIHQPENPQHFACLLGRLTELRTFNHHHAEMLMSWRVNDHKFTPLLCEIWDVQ

c1ccc2c(c1)OCC(C1=NCCN1)O2 (stereo unspecified)
inactive: activation [1] 1.38% | outcome [2] | Potency [3] | Potency [4] | Potency [5] | outcome [6] | outcome [7] | Potency [8]
active: Potency [9] 22.4 µM

C[C@@H]1O[C@@H](O[C@H]2C[C@@H](O)[C@]3(CO)[C@H]4[C@H](O)C[C@]5(C)[C@@H](C6=CC(=O)OC6)CC[C@]5(O)[C@@H]4CC[C@]3(O)C2)[C@H](O)[C@H](O)[C@H]1O
inactive: outcome [2] | Potency [3] | Potency [4] | Potency [5] | outcome [6] | outcome [7] | Potency [8]

Cc1ncc(CNC(=O)N(CCCl)N=O)c(N)n1
inactive: activation [1] 1.5% | outcome [2] | Potency [3] | Potency [4] | Potency [5] | outcome [6] | outcome [7] | Potency [8] | Potency [9]

CC(C)=CCOc1c2occc2cc2ccc(=O)oc12
inactive: Potency [10] | outcome [2] | Potency [4] | Potency [5] | outcome [6] | outcome [7] | Potency [8] | Potency [9]
0.848%: viability change [10]

COC[C@H]1OC(=O)c2coc3c2[C@@]1(C)C1=C(C3=O)C2CCC(=O)[C@@]2(C)C[C@H]1OC(C)=O (stereo partly specified)
inactive: activation [1] 0.25% | Potency [3] | Potency [5] | outcome [6] | Potency [8]

NN=C(N)N
inactive: Potency [10] | outcome [2] | Potency [3] | Potency [4] | Potency [5] | outcome [6] | outcome [7] | Potency [8] | Potency [9] | outcome [11]
4.74% and 3.63%: viability change [10]

C=C(C)[C@H]1Cc2c(ccc3c2O[C@@H]2COc4cc(OC)c(OC)cc4[C@@H]2C3=O)O1
active: Potency [3] 0.92 µM
inactive: activation [1] 1.25% | outcome [2] | Potency [4] | Potency [5] | outcome [6] | outcome [7] | outcome [11] | activation [12] -1.33% | activation [13] -11.8%

c1ccc(C2CC2)c(OCC2=NCCN2)c1
inactive: activation [1] 0.562% | Potency [10] | outcome [2] | Potency [3] | Potency [4] | Potency [5] | outcome [6] | outcome [7] | Potency [8] | Potency [9] | outcome [11]
5.58%: viability change [10]

CCC1(C2=NCCN2)Cc2ccccc2O1 (stereo unspecified)
inactive: activation [1] 0.812% | Potency [10] | outcome [2] | Potency [3] | Potency [4] | Potency [5] | outcome [6] | outcome [7] | Potency [8] | Potency [9]
1.87%: viability change [10]

COc1ccc(C(CN(C)C)C2(O)CCCCC2)cc1 (stereo unspecified)
inactive: Potency [10] | outcome [2] | Potency [4] | Potency [5] | outcome [6] | outcome [7] | Potency [8] | Potency [9]
3.45%: viability change [10]

CC(O)(CS(=O)(=O)c1ccc(F)cc1)C(=O)Nc1ccc(C#N)c(C(F)(F)F)c1 (stereo unspecified)
inactive: Potency [10] | outcome [2] | Potency [4] | Potency [5] | outcome [6] | outcome [7] | Potency [8] | Potency [9]
-8.54%: viability change [10]

CC[C@@H](CO)NC(=O)[C@@H]1C=C2c3cccc4[nH]cc(c34)C[C@H]2N(C)C1
-12.7%: viability change [10]
inactive: Potency [10] | outcome [2] | Potency [5] | outcome [6] | outcome [7] | Potency [8] | Potency [9]

CCCN1CCC[C@@H]2Cc3[nH]ncc3C[C@H]21
1.53% and 0.366%: viability change [10]
inactive: Potency [10] | outcome [2] | Potency [4] | Potency [5] | outcome [6] | outcome [7] | Potency [8] | Potency [9] | outcome [11]

CNCC(O)c1ccc(O)cc1 (stereo unspecified)
inactive: activation [1] 1.12% | Potency [10] | outcome [2] | Potency [3] | Potency [4] | Potency [5] | outcome [6] | outcome [7] | Potency [8] | Potency [9] | outcome [14] | Potency [15] | Potency [16] | activation [12] -1.79% | activation [13] 9.17% | Potency [17]
-6.1%: viability change [10]

Fc1ccc(C(OCCN2CCN(CCCc3ccccc3)CC2)c2ccc(F)cc2)cc1
active: Potency [9] 35.5 µM
inactive: activation [1] -5.62% | outcome [2] | Potency [4] | Potency [5] | outcome [6] | outcome [7] | outcome [11]

O=c1[nH]c2ccccc2n1CCCN1CCC(n2c(=O)[nH]c3cc(Cl)ccc32)CC1
-5.95%: viability change [10]
inactive: Potency [10] | outcome [2] | Potency [3] | Potency [4] | Potency [5] | outcome [6] | outcome [7] | Potency [8]

Clc1cccc(N2CCNCC2)c1
inactive: Potency [3] | outcome [11]

COc1cc2c(c(OC)c1OC)-c1ccc(OC)c(=O)cc1[C@@H](NC(C)=O)CC2
inactive: outcome [14] | activation [12] -2.29% | activation [13] -3.94% and -2.86% | Potency [17]
active: Potency [3] 0.058 µM

Cc1cc2c(C(C)C)c(O)c(O)c(C=O)c2c(O)c1-c1c(C)cc2c(C(C)C)c(O)c(O)c(C=O)c2c1O
active: Potency [4] 9.53 µM | Potency [9] 10 µM

O=c1c(O)c(-c2ccc(O)c(O)c2)oc2cc(O)cc(O)c12
active: Potency [5] 7.57 µM

CNCCC(Oc1ccc(C(F)(F)F)cc1)c1ccccc1 (stereo unspecified)
active: Potency [9] 28.2 µM

CC(C)NCC(O)c1ccc(O)c(O)c1 (stereo unspecified)
inactive: Potency [9]

CC(C)C(=O)Nc1ccc([N+](=O)[O-])c(C(F)(F)F)c1
inactive: Potency [15]
